In PubChem BioAssay AID652018 (The Scripps Research Institute Molecular Screening Center, 2013) one finds anti-target count and outcome data, which are given here for 23 compounds.

Structures are written as SMILES. Calls of active or inactive are those of the source.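 How the source made its calls: active means at least 50% inhibition of LYPLA1 or LYPLA2 at 300 nM, with no off-target enzyme hit at any dose; inactive means under 50% inhibition on both enzymes, or any off-target hit.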

The assay concerns Anti-Targets. The assay is described as follows: LYPLA1 inhibitor selectivity over serine hydrolases, late-stage follow-up, selectivity assay for LYPLA1 inhibitor project, cell lysate, competitive ABPP, HEK293T proteome, set 2 (AID 652018). The settings on record: competitive ABPP FP-PEG-Rh gel; anti-targets hit, at 10 µM.
Consider `COc1ccc(N2CCN(C(=O)n3cncn3)CC2)cc1`, for which the anti-target count was 0 and the outcome was inactive.

For `O=C(CN1CCN(C(=O)n2ncc(-c3ccc(Br)cc3)n2)CC1)Nc1cc(C(F)(F)F)ccc1Cl`, the call was inactive and the anti-target count was found to be 0.

Regarding `COc1ccc(N2CCN(C(=O)n3nc(Br)nc3Br)CC2)cc1`, the compound was called inactive and the anti-target count stood at 0.

Regarding `O=C(CN1CCN(C(=O)n2cc(-c3ccc(-c4ccccc4)cc3)nn2)CC1)Nc1cc(C(F)(F)F)ccc1Cl`, the compound was called inactive and the anti-target count was found to be 0.

On to `COc1ccc(N2CCN(C(=O)n3ncc(-c4ccc(OC(F)(F)F)cc4)n3)CC2)cc1`, for which the anti-target count amounted to 0 and the compound was called inactive.

As to `COc1ccc(N2CCN(C(=O)n3nccn3)CC2)cc1`, the anti-target count is 0 and the compound was classed as inactive.

Consider `COc1ccc(N2CCN(C(=O)n3cc(C(O)(c4ccccc4)c4ccccc4)nn3)CC2)cc1`, for which the anti-target count worked out at 2 and the result was active.

Regarding `O=C(N1CCN(c2ccc(Cl)c(Cl)c2)CC1)n1ncc(C(O)(c2ccccc2)c2ccccc2)n1`, the anti-target count came to 0 and the compound was classed as inactive.

Regarding `O=C(CN1CCN(C(=O)n2cncn2)CC1)Nc1cc(C(F)(F)F)ccc1Cl`, the anti-target count was 0 and the compound was called inactive.

Turning to `O=C(N1CCN(c2ccc(Br)cc2)CC1)n1ncc(C(O)(c2ccccc2)c2ccccc2)n1`, the anti-target count was determined as 0 and the outcome was inactive.

Regarding `COc1ccc(N2CCN(C(=O)n3ncc(-c4ccccc4)n3)CC2)cc1`, the compound was called inactive and the anti-target count was found to be 0.

As for `O=C(CN1CCN(C(=O)n2ncc(-c3ccc(-c4ccccc4)cc3)n2)CC1)Nc1cc(C(F)(F)F)ccc1Cl`, the anti-target count worked out at 0 and the outcome was inactive.

For the compound `O=C(CN1CCN(C(=O)n2nccn2)CC1)Nc1cc(C(F)(F)F)ccc1Cl`, the anti-target count turned out to be 0 and the result was inactive.

Turning to `COc1ccc(N2CCN(C(=O)n3ccnn3)CC2)cc1`, the anti-target count stood at 0 and the compound was called inactive.

In the case of `O=C(CN1CCN(C(=O)n2cc(-c3ccc(OC(F)(F)F)cc3)nn2)CC1)Nc1cc(C(F)(F)F)ccc1Cl`, the result was inactive and the anti-target count is 0.

`O=C(CN1CCN(C(=O)n2ncc(C(O)(c3ccccc3)c3ccccc3)n2)CC1)Nc1cc(C(F)(F)F)ccc1Cl`: the anti-target count is 1 and the outcome was active.

As for `O=C(CN1CCN(C(=O)n2cc(C(O)(c3ccccc3)c3ccccc3)nn2)CC1)Nc1cc(C(F)(F)F)ccc1Cl`, the anti-target count turned out to be 0 and the outcome was inactive.

Regarding `COc1ccc(N2CCN(C(=O)n3ncc(C(O)(c4ccccc4)c4ccccc4)n3)CC2)cc1`, the anti-target count is 1 and the call was active.

In the case of `COc1ccc(N2CCN(C(=O)n3cc(-c4ccc(OC(F)(F)F)cc4)nn3)CC2)cc1`, the anti-target count worked out at 0 and the result was inactive.

Regarding `O=C(CN1CCN(C(=O)n2nc(Br)nc2Br)CC1)Nc1cc(C(F)(F)F)ccc1Cl`, the result was inactive and the anti-target count was 0.

For `O=C(CN1CCN(C(=O)n2ncc(-c3ccc(OC(F)(F)F)cc3)n2)CC1)Nc1cc(C(F)(F)F)ccc1Cl`, the anti-target count came out at 0 and the compound was called inactive.

With `COc1ccc(N2CCN(C(=O)n3nc(Br)c(Br)n3)CC2)cc1`, the anti-target count worked out at 2 and the outcome was active.

In the case of `O=C(CN1CCN(C(=O)n2nc(Br)c(Br)n2)CC1)Nc1cc(C(F)(F)F)ccc1Cl`, the outcome was inactive and the anti-target count stood at 0.
